Screening results: PubChem, National Center for Advancing Translational Sciences (NCATS)
Sampled rows, rich in hits. Any-hit rate of the full collection: about 4%.
TRHR PAM – allosteric enhancers of human TRH receptor; 360,000 compounds, 0.66% hits; enhancement, % at 2 µM; P34981; TRHR cells, fluo-8 calcium fluorescence, EC20 TRH enhancement; in the data active = enhancement above about 30%; note: 0% is about no effect
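TRHR-expressing cells loaded with fluo-8 calcium dye were read kinetically (ex 480/em 530) during compound addition, then stimulated with an EC20 of TRH (10 nM final). Enhancement of the Gq-mediated intracellular calcium response was scored.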
D1 agonist – human D1 receptor agonism; HEK293 T-REx D1 cells, calcium flux, agonist mode; activation, % at 2 µM; 360,000 compounds, 1% hits; note: 0% is about no effect
Target sequence (P21728 whole entry, looked up): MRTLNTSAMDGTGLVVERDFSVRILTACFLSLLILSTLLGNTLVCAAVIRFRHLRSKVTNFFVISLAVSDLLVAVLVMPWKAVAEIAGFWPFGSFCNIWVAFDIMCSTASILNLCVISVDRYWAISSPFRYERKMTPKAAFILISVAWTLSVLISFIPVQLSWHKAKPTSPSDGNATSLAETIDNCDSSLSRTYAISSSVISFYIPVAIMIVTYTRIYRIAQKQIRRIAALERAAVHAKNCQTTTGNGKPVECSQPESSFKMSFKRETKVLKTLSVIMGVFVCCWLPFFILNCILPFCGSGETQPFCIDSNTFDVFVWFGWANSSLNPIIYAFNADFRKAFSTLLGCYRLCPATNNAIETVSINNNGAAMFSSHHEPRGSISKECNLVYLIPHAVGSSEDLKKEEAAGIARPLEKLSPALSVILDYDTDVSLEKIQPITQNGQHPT
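Inducible HEK293 T-REx D1 cells, force-coupled to calcium signalling, were plated at 4000 cells/well with tetracycline and held overnight at 30 C. After no-wash calcium dye loading, compound-evoked calcium rise over 180 s flagged agonists.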
GRP78 ERSR act – induces the endoplasmic reticulum stress response in human glioma cells | U87-MG GRP78 promoter luciferase reporter, 16 h | Potency, µM, for the others: top-dose activation, usual class: activators | 420,000 compounds, 0.02% hits | AID 602332; active = well fitted activation curve with a large enough effect; note: potency is the fitted concentration of half-maximal effect; series mostly up to about 76 µM; % of control where 0% means no effect; nearly all actives have a fitted effect of over 35% in size
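Stably transfected U87-MG human glioma cells carrying a GRP78-based luminescent sensor were seeded at 1000 cells/well, pin-dosed with compounds and incubated 16 h. Luciferase reagent was then added, and end-point luminescence was read after 10 min at room temperature.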
D1 antagonist – antagonists of human D1 dopamine receptor. AID 504652. HEK293 TREx D1 cells, calcium flux, dopamine EC80; hits give low values. activity change, negative = inhibition, % at 10 µM. 360,000 compounds, 3.2% hits. P21728; in the data active = activity change below about -30%; note: % is set by controls: 0 for no effect and ±100 for the full control effect
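Allosteric or orthosteric antagonism assessed as attenuation of the calcium response to EC80 dopamine, added 180 s after compound, in induced HEK293 Trex D1 cells loaded with no-wash calcium dye.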
D1 PAM – human D1 dopamine receptor positive modulation; P21728; HEK293 TREx D1 cells, calcium flux, dopamine EC20 potentiation; potentiation, % at 10 µM; 360,000 compounds, 0.036% hits; AID 504651; in the data active = potentiation above about 30%; note: 0% is about no effect
TRHR agonist – activates the human TRH receptor; 360,000 compounds, 0.18% hits; TRHR cells, calcium flux fluo-8, FDSS agonist mode; activation, % at 2 µM; note: 0% is about no effect
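In this calcium-flux screen, cells bearing human TRHR are dye-loaded with fluo-8, baselined for 10 cycles, then exposed to library compounds; positive kinetic calcium responses during the agonist phase mark hits, with TRH as control.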
Active calls of the source: *; . = no result shown. Cut-off read from the data, not from the text of the source, unless noted: active = activation above about 30%; inactive = the rest.

SMILES	TRHR PAM	D1 agonist	GRP78 ERSR act	D1 antagonist	D1 PAM	TRHR agonist
C[C@@H]1CN([C@@H](C)CO)C(=O)c2cc(Br)cnc2O[C@H]1CN(C)C(=O)c1ccccc1F	.	.	-4%	.	.	.
COc1ccc(NC(=O)c2n[nH]c(=O)c3ccccc23)cc1S(=O)(=O)N1CCCCC1	-3	1	-2%	-39*	-1	0
COc1ccccc1NC(=O)Cn1c(=O)n(Cc2ccco2)c(=O)c2cccnc21	-3	-1	-3%	-5	-4	0
CCCS(=O)(=O)NC(=O)C1(C)CCN(C(=O)c2ccccc2OC)C1 (configuration not stated)	.	.	-1%	.	.	.
COc1ccc(CN2CCC(CNS(=O)(=O)c3cccc(C(F)(F)F)c3)CC2)cc1	12	35*	-4%	-12	-6	1
CCOC(=O)C1CCCN(C(=O)c2ccc(C)c([N+](=O)[O-])c2)C1 (configuration not stated)	2	2	-4%	-8	-4	0
N#Cc1ccsc1NC(=O)CN1C(=O)NC2(CCCC2)C1=O	-26	1	.	-33*	-8	1
CCCN1C(=O)/C(=C\C=C2\N(CC)c3ccccc3C2(C)C)SC1=S	-2	92*	-2%	2	-2	36*
Cc1ccn2c(Cc3ccccc3)c(-c3ccc(Br)cc3)nc2c1	.	.	1%	.	.	.
CCOC(=O)c1cc(-c2ccc(C)cc2)n(CCC(=O)NCCc2ccc(C)cc2)c1C	-6	14	1%	-16	-6	1
CC(CCn1cccn1)NC(=O)c1cc(COc2ccc(F)cc2F)on1 (configuration not stated)	35*	1	-1%	3	-1	0
Cc1ccc(OCc2nnc(SCC(=O)N3c4ccccc4Sc4ccc(Cl)cc43)o2)cc1	3	1	-5%	-32*	2	0
O=c1nc(-c2ccccc2Cl)c2cc(F)ccc2[nH]1	2	0	-2%	-2	-6	0
Cc1cc(C)n2c(Nc3c(C)cccc3C)c(-c3ccsc3)nc2n1	-22	12	-2%	2	-2	0
CC(=O)c1nn(-c2ccc(OC(F)(F)F)cc2)nc1Nc1ccc(C)cc1	4	1	-1%	-4	4	2
CCOc1ccc2c(C)nc(NC3=NC(C)(C)C=C(C)N3)nc2c1	8	0	-8%	11	0	0
CC(C)NC(=O)Cn1c(=O)n(CC(=O)N2CCCCC2)c(=O)c2sccc21	-2	1	-2%	4	0	1
CCOc1ccc(CC(=O)Nc2cccc(-c3ccc4nnc(C)n4n3)c2)cc1	17	3	-1%	-32*	3	-1
CC(=O)Nc1sc(N/N=C\c2ccccc2F)nc1-c1cccs1	36*	-1	0%	-1	-2	0
CCc1ccc(OCC(=O)Nc2c(C(=O)c3ccc(Br)cc3)oc3ccccc23)cc1	2	2	-2%	-8	-2	0
COc1cccc(CNC(=O)c2cccc(NC(=O)C3=C(C)OCCS3)c2)c1	-2	4	-1%	-40*	-9	-1
CCOC(=O)c1c(C)n(C)c2ccc(OC)c(NC(=O)CCN3CCC(Cc4ccccc4)CC3)c12	12	9	1%	-36*	-4	2
CCN(CC)CCCNC(=S)N1CCN(c2nc(-c3ccc(F)cc3)cs2)CC1	-3	43*	-6%	-46*	-13	-1
CN1C(=O)C2(Nc3ccccc3-c3nc4ccccc4n32)c2ccccc21 (configuration not stated)	1	2	-2%	-10	4	0
COc1ccccc1CCN1CCCC(CN(C)C(=O)c2ccco2)C1 (configuration not stated)	0	2	0%	-50*	-22	1
SMILES	TRHR PAM	D1 agonist	GRP78 ERSR act	D1 antagonist	D1 PAM	TRHR agonist
C=CCSc1nnc(C)c(/C=C/Nc2ccc(Cl)cc2)n1	-3	74*	-3%	-5	-2	24
COc1cc(OC)cc(-c2nc3nc(C)c(CCC(=O)NCCC(C)C)c(C)n3n2)c1	7	0	-2%	9	1	0
O=C(NCc1ccccc1)c1ccc2oc(=O)n(Cc3ccccc3)c2c1	1	1	0%	10	-1	-1
CCN(Cc1ccccc1)S(=O)(=O)c1ccc(C(=O)N(CCCN(C)C)c2nc3cc4c(cc3s2)OCCO4)cc1	6	3	-7%	-41*	-4	1
Cc1ccc(NC(=O)c2sc3nc[nH]c(=O)c3c2C)cc1Cl	11	1	3%	1	-1	1
COc1ccc(C(C)=O)cc1CSc1nnnn1-c1ccc(O)cc1	-2	3	-2%	-35*	-7	0
COc1ccc(S[C@@H]2C[C@@H](C(=O)Nc3ccc4nccnc4c3)N(C3Cc4ccccc4C3)C2)cc1	.	.	-1%	.	.	.
COc1ccccc1N1CCN(CC(O)COc2ccc(Cl)c(C)c2)CC1 (configuration not stated)	-1	13	-2%	-31*	-5	0
c1ccc(C2=NNC(c3ccco3)=Nc3ccccc32)cc1	-1	5	-1%	-32*	3	-1
CCc1sc(C(=O)NC2CCN(C)CC2)cc1Br	-4	36*	-2%	-19	-10	-1
O=C(Nc1ccc(Br)cc1)N1CCCCCC1	-8	0	8%	-50*	-7	0
Cc1ccccc1OCC(O)CN1CCN(CC(O)COc2ccccc2C)C(C)C1 (configuration not stated)	-9	7	-1%	-40*	-12	0
CN1C(=CC=C2C=C(I)C(=O)C(I)=C2)C(C)(C)c2ccccc21	3	19	-1%	-42*	-2	9
CCCc1ccc(OC(C)c2nc(-c3ccc(-n4cccc4)cc3)no2)cc1 (configuration not stated)	36*	7	.	0	-2	3
CN1CCN(CCCNC(=O)c2ccc(/C=C3\Oc4ccccc4N(Cc4ccccc4F)C3=O)cc2)CC1	0	103*	-8%	-47*	-10	-1
COc1cccc(N2CCN(Cc3nc(N)nc(Nc4ccccc4)n3)CC2)c1	9	0	0%	-15	-5	-1
CCn1ncc(C(=O)Nc2cc(C)on2)c1C	13	1	9%	11	-1	0
Cc1ccc(NC(=O)CN2CCN(S(=O)(=O)c3cccs3)CC2)cc1S(=O)(=O)N(C)C	-5	5	-1%	-36*	-10	1
CCc1ccc(-c2cc(C)no2)cc1S(=O)(=O)NCCCN1CCN(c2ccccc2)CC1	-2	17	-2%	-67*	-6	0
COc1cc(C(=O)NCC(=O)NCCN2C(=O)S/C(=C\c3ccccc3Cl)C2=O)cc(OC)c1OC	31*	0	-3%	3	-4	0
COc1ccccc1N1CCN(C(=O)c2ccc3[nH]c4c(c3c2)CC(C)CC4)CC1 (configuration not stated)	3	0	-5%	-57*	-3	0
O=C(NC1CCCc2ccccc21)c1ccc(=O)[nH]c1 (configuration not stated)	-2	1	-1%	-39*	-2	1
O=C(Nc1ccc2ccccc2c1)C(c1ccccc1)C1CCCC1 (configuration not stated)	-3	4	-1%	-23	-10	1
